# In PubChem BioAssay (EPA / NIEHS):
# A structure can be active in one record and inactive in another. Activity calls are given as the source filed them. Rule for the calls: active = hit-call score of the fitted dose curve at least 0.9, where 1 is the maximum; inactive = score below 0.9.
# Assay: ATG_GLI_CIS: Attagene CIS-FACTORIAL HepG2 Assay for human Zinc Finger Protein GLI1 (AID 2282945)
# Settings: HepG2, Attagene cis-factorial reporter mRNA, GLI element; actives raise or lower the signal
# Protocol: ATG_CIS is a cell-based, multiplexed-readout assay that uses HepG2, a human liver cell line, with measurements taken at 24 hours after chemical dosing in a 24-well plate.ATG_GLI_CIS is one of 52 assay component(s) measured or calculated from the ATG_CIS assay. It is designed to make measurements of mRNA induction, a form of inducible reporter, as detected with fluorescence intensity signals by Reverse transcription polymerase chain reaction (RT-PCR) and Capillary electrophoresis technology.Data from the assay component ATG_GLI_CIS was analyzed into 1 assay endpoint. This assay endpoint, ATG_GLI_CIS, was analyzed with bidirectional fitting relative to DMSO as the negative control and baseline of activity. Using a type of inducible reporter, measures of mRNA for gain or loss-of-signal activity can be used to understand the reporter gene at the transcription factor-level as they relate to the gene GLI1. Furthermore, this assay endpoint can be referred to as a primary readout, because this assay has produced multiple assay endpoints where this one serves a reporter gene function. To generalize the intended target to other relatable targets, this assay endpoint is annotated to the dna binding intended target family, where the subfamily is zinc finger.
# Human liver HepG2 cells are transiently transfected with multiple reporter transcription units (MRTUs) in 6-well plates using FuGene 6 reagent (Roche; 3 ml FuGene/1 mg DNA). The MRTU constructs are regulated by a cis-regulating element (promoter). […] A major difference between the CIS and TRANS system is that in CIS activities of endogenous TFs are measured, whereas the TRANS assay evaluates changes in activities of exogenous, chimeric NR-Gal4 proteins. […] At the end of 24 hour incubation, total RNA was isolated using TriZol reagent (Invitrogen). The isolated RNA is then reverse-transcribed using oligo(dT) primer and Mo-MLV reverse transcriptase (Invitrogen) with DNAse I (Ambion) treatment for 30 min. The one-tenth of the produced cDNA was amplified by PCR using Taq DNA polymerase (Invitrogen) and two reporter sequence-specific primers. The PCR products were fluorescently labeled by primer extension with 6-arboxyfluorescein (6-FAM) 5'-labeled reporter sequence-specific primer (2 min at 95 C, 20 s at 68 C and 10 min at 72 C) and these products were digested with 5U of HpaI (New England Biolabs) for 2h at 37 C. The fragments were purified using Qiaquick PCR columns (Qiagen), analyzed on an ABI 3130xL genetic analyzer (Applied Biosystems) with peak positions identified by using a set of X-rhodamine (ROX)-labeled MapMarker1000 molecular weight standards (BioVentures). The raw capillary electrophoresis data was processed using Attagraph software (Attagene).
Structure (SMILES),outcome,AC50
CNC,inactive,
CC(C)(OO)c1ccccc1,inactive,
C(=NC1CCCCC1)=NC1CCCCC1,inactive,
C=CC(=O)N(C)C,inactive,
CC(=O)C(Cl)C(=O)N(C)C (stereo not given),inactive,
COc1ccc(OC)c(C=O)c1,inactive,
N#CN=C(N)N,inactive,
CN(CCCC(=O)c1cccnc1)N=O,inactive,
ClC1=C(Cl)[C@]2(Cl)[C@@H]3[C@@H](Cl)[C@@H](Cl)C[C@@H]3[C@@]1(Cl)C2(Cl)Cl,inactive,
O=C(O)C(Cl)(Cl)Cl,inactive,
COC(=O)c1sccc1S(=O)(=O)NC(=O)Nc1nc(C)nc(OC)n1,inactive,
ClC(Cl)=C(Cl)C(Cl)=C(Cl)Cl,,158 µM (active)
Nc1ccc(-c2ccc(N)c(Cl)c2)cc1Cl,inactive,
O=C(O)C(F)(F)C(F)(F)C(F)(F)C(F)(F)C(F)(F)C(F)(F)C(F)(F)C(F)(F)C(F)(F)C(F)(F)F,inactive,174 µM (active)
C1CCC(NC2CCCCC2)CC1,inactive,
Clc1ccc(COC(Cn2ccnc2)c2ccc(Cl)cc2Cl)cc1 (stereo not given),inactive,
CC(C)(c1ccc(OCC2CO2)cc1)c1ccc(OCC2CO2)cc1 (stereo not given),inactive,
ClCC(Cl)CCl,inactive,
COP(=O)(OC)O/C(=C\Cl)c1cc(Cl)c(Cl)cc1Cl,,130 µM (active)

Structure (SMILES),outcome,AC50
O=C(Cl)c1ccc(Cl)cc1,inactive,
Oc1ccc(-c2ccccc2)cc1,inactive,
CCc1ccccc1C,inactive,
CC12CC1(C)C(=O)N(c1cc(Cl)cc(Cl)c1)C2=O (stereo not given),inactive,
O=c1[nH]c(=O)[nH]c(=O)[nH]1,inactive,
C=CC(=O)OCCCCCC(C)C,inactive,
CC(C)CCCCCCOC(=O)c1ccccc1C(=O)OCCCCCCC(C)C,inactive,
CCC(C)(C)c1ccc(O)c(C(C)(C)CC)c1,inactive,
ClC1=C(Cl)[C@]2(Cl)[C@H]3[C@H]([C@H]4C=C[C@H]3C4)[C@@]1(Cl)C2(Cl)Cl,inactive,
CCCCCCCCC(=O)NCc1ccc(O)c(OC)c1,inactive,
CC(=[OH+])/C=C(/C)[O-].CC(=[OH+])/C=C(/C)[O-].CC(=[OH+])/C=C(/C)[O-].[Fe],inactive,
OCC(O)CCl (stereo not given),inactive,
CC(C#N)CCC#N (stereo not given),inactive,
CCOP(=S)(OCC)Oc1nc(Cl)c(Cl)cc1Cl,,71.9 µM (active)
CN(C)P(=O)(N(C)C)N(C)C,inactive,
CC(=O)[O][Hg][c]1ccccc1,inactive,
CCN1CCC2(CC1)COc1cc3c(cc12)N(C(=O)c1ccc(-c2ccc(-c4nnc(C)o4)cc2C)cc1)CC3,inactive,
O=C1C2(Cl)C3(Cl)C4(Cl)C(Cl)(Cl)C5(Cl)C3(Cl)C1(Cl)C5(Cl)C24Cl (stereo not given),inactive,3.57 µM (active)
COP(=S)(OC)Oc1ccc(Sc2ccc(OP(=S)(OC)OC)cc2)cc1,inactive,
